PubChem BioAssay
Active and inactive are the calls of the source.

Assays:
[1] = molecular target: Albumin (Bos taurus) (UniProt P02769); experiment: bovine serum albumin binders on microarray, profiling panel, artefact control for SMM control protein annotation, biochemical, small-molecule microarray, Alexa647 label, 635/667 nm fluorescence (AID 1118); conditions: BSA-A647 binding, fluorescence 635 nm, higher = more signal;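 note: score merges 667 nm emission intensity and signal-to-noise per printed compound spot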
Albumin (Bos taurus), sequence (P02769 whole entry, looked up): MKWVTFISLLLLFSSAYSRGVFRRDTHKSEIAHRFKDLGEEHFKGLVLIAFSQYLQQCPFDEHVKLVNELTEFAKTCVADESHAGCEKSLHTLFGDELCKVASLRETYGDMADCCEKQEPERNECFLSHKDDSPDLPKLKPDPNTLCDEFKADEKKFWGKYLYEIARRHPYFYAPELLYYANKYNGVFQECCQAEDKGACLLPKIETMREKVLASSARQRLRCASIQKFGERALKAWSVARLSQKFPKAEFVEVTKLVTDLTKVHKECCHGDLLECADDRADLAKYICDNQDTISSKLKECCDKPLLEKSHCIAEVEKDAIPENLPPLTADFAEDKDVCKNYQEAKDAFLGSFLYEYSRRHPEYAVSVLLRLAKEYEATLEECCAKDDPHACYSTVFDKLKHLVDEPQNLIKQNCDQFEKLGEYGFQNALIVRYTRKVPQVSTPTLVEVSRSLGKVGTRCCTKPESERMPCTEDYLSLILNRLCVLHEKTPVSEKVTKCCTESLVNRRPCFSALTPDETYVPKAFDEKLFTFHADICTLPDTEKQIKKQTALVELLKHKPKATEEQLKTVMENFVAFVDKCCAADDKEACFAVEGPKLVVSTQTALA

[2] = small-molecule microarray binders of probe aXIP, primary screen, biochemical, NeuroSMM set, 635/667 nm fluorescence (AID 1119); conditions: higher = more signal, called active from +8 up or from −8 down;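 note: probe is the protein aXip251-270 applied at 1 µg/mL to compound-printed slides; binding of probe to printed compounds measured as 667 nm fluorescence plus signal to noise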
[3] = small-molecule binders of probe aNOTCH3, primary screen, biochemical, small-molecule microarray, 635/667 nm fluorescence (AID 1120); conditions: higher = more signal;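 note: probe is a biotin-tagged antibody raised against NOTCH3 rather than NOTCH3 protein; score merges spot fluorescence near 667 nm with spot signal to noise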
[4] = small-molecule binders of probe aNOTCH2, primary screen, biochemical, small-molecule microarray, 635/667 nm fluorescence (AID 1121); conditions: higher = more signal;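 note: score merges feature fluorescence read at 667 nm with its signal to noise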
[5] = molecular target: Carbonic anhydrase 2 (Homo sapiens) (UniProt P00918); experiment: CAII small-molecule binders, profiling panel, biochemical, small-molecule microarray, Alexa647-labelled CAII (AID 1122); conditions: CAII-A647 binding fluorescence, higher = more signal
[6] = COS7 lysate on small-molecule microarray, probe aHis, 635 nm (AID 1123); conditions: COS7 cell lysate, fluorescence, higher = more signal;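 note: z-score combines 667nm fluorescence intensity with signal-to-noise per printed compound spot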
[7] = compound binding in COS7 lysate, probe aLAP1, primary screen, cell lysate, small-molecule microarray (AID 1124); conditions: probe aLAP1, fluorescence, higher = more signal;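 note: lysate comes from COS7 cells expressing LAP1 and is applied at 0.3 µg/mL; score merges spot fluorescence near 667 nm with signal-to-noise over triplicate slides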
[8] = test system: Sam68 (KHDRBS1); experiment: Sam68 small-molecule binders, primary screen, biochemical, small-molecule microarray, 635 nm fluorescence (AID 1125); conditions: small-molecule microarray binding, higher = more signal;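 note: score merges 667 nm channel intensity with signal to noise over triplicate slides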
[9] = test system: Chordin-like protein 2 (CHRDL2); experiment: CHRDL2 small-molecule binders, primary screen, biochemical, small-molecule microarray, 635 nm fluorescence (AID 1126); conditions: small-molecule microarray binding, fluorescence 635 nm; higher = more signal;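 note: printed compound slides probed with Chrdl2 protein at 4 µg/mL for 1 h at 4 C; score merges 667 nm emission intensity with signal to noise over three replicate slides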
[10] = molecular target: Concanavalin-A (Canavalia ensiformis) (UniProt P02866); experiment: ConA small-molecule binders, primary screen, artefact control for SMM control protein annotation, biochemical, small-molecule microarray, Alexa647 label, 635 nm (AID 1127); conditions: ConA-A647 binding fluorescence, higher = more signal;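 note: z combines 667 nm emission intensity with signal-to-noise across three replicate slides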
Concanavalin-A (Canavalia ensiformis), sequence (P02866 whole entry, looked up): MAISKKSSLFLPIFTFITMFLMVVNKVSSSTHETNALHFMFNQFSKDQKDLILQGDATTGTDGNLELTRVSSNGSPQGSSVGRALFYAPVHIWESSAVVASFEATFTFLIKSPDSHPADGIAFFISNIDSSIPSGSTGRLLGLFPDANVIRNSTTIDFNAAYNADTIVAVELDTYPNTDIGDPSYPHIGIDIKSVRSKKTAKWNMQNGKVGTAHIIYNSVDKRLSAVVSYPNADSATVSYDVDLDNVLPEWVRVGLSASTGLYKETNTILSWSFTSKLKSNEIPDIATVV

[11] = anti-His antibody binders, primary screen, artefact control for SMM control protein annotation, biochemical, small-molecule microarray, 635 nm fluorescence (AID 1128); conditions: anti-His Alexa647 antibody binding, higher = more signal;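 note: score merges feature fluorescence with signal-to-noise for each printed compound spot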
[12] = test system: Human papillomavirus type 1a E7 protein (residues 1-88); experiment: HPV1a E7 small-molecule binders, primary screen, biochemical, small-molecule microarray, residues 1-88, 635 nm (AID 1129); conditions: small-molecule microarray binding, fluorescence 635 nm; higher = more signal
[13] = molecular target: Focal adhesion kinase 1 (Homo sapiens) (UniProt Q05397); experiment: small-molecule microarray binders of FAK, primary screen, biochemical, 635/667 nm fluorescence, BSA, DTT (AID 1130); conditions: PTK2 binding, 635 nm fluorescence, higher = more signal;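 note: composite of spot emission at 667 nm and signal to noise over triplicate slides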
Focal adhesion kinase 1 (Homo sapiens), sequence (Q05397 whole entry, looked up): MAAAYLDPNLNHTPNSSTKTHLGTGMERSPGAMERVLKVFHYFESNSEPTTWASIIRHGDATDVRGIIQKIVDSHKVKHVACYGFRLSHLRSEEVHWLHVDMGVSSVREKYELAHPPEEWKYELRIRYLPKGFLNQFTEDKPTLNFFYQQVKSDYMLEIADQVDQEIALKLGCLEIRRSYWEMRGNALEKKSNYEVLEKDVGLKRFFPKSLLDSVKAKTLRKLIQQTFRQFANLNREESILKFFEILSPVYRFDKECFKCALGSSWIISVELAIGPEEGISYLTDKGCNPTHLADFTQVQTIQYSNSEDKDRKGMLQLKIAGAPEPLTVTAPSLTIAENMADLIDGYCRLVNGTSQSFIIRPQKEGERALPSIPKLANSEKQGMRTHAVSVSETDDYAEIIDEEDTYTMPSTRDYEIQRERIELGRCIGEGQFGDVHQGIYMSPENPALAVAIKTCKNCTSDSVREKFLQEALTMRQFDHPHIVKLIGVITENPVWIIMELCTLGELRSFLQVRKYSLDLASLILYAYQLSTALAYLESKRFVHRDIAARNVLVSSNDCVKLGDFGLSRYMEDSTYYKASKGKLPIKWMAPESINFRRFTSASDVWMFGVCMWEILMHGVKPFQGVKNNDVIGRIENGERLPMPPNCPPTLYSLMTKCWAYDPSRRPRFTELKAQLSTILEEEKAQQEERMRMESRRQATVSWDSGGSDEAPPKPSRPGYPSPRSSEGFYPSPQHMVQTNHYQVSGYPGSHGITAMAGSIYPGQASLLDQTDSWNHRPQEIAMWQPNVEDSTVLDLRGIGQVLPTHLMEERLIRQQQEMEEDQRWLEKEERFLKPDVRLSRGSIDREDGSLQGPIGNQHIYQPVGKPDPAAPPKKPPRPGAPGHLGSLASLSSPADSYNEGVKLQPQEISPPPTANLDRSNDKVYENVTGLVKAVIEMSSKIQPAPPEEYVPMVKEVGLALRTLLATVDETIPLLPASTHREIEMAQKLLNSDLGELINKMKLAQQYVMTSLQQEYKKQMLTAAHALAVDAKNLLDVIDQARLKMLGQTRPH

[14] = test system: Fibrinogen (Alexa647-labelled); experiment: fibrinogen binders on compound microarrays, profiling panel, artefact control for SMM control-protein annotation, biochemical, small-molecule microarray, 635/667 nm fluorescence (AID 1131); conditions: fibrinogen-A647 binding fluorescence, higher = more signal;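 note: z-score merges 667 nm fluorescence with per-spot signal-to-noise over triplicate slides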
[15] = molecular target: Follistatin (Homo sapiens) (UniProt P19883); experiment: follistatin binders on small-molecule microarrays, primary screen, biochemical, small-molecule microarray, 635/667 nm fluorescence (AID 1132); conditions: FST binding, 635 nm fluorescence, higher = more signal
Follistatin (Homo sapiens), sequence (P19883 whole entry, looked up): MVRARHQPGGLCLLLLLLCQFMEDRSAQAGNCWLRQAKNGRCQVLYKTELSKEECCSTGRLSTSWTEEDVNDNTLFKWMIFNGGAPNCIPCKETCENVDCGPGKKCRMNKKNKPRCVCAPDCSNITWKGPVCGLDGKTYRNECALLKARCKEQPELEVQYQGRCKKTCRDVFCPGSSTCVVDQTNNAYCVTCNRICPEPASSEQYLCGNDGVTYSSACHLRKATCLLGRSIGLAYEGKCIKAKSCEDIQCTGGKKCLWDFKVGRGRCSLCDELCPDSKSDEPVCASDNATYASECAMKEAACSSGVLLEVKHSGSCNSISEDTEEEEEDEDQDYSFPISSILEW

[16] = molecular target: Fibroblast growth factor 2 (Homo sapiens) (UniProt P09038); experiment: FGF2 binders on small-molecule microarrays, primary screen, biochemical, small-molecule microarray, 635/667 nm fluorescence (AID 1133); conditions: small-molecule microarray binding, FGF2, fluorescence 635/667; higher = more signal
Fibroblast growth factor 2 (Homo sapiens), sequence (P09038 whole entry, looked up): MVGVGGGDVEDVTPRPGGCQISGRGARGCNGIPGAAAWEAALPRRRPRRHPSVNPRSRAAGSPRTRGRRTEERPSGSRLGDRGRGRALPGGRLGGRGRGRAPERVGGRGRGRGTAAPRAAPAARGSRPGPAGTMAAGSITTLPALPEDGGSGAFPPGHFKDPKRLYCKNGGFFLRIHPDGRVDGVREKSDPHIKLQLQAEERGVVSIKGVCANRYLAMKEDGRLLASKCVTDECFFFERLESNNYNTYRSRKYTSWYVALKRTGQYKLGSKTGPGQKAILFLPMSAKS

[17] = mitochondrial membrane potential change in A549 cells, profiling panel, cell-based, JC-1 fluorescence, basal, 24 h, 100 nL (AID 1138); conditions: higher = more signal;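 note: A549 lung adenocarcinoma cells under basal conditions with no added stimulus; test concentration not given here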
[18] = test system: Lefty1; experiment: Lefty1 binders on small-molecule microarrays, primary screen, biochemical, small-molecule microarray, 635/667 nm fluorescence (AID 1139); conditions: small-molecule microarray binding, fluorescence 635/667; higher = more signal
[19] = test system: wheat germ agglutinin (Triticum aestivum), Alexa647-labelled; experiment: wheat germ agglutinin binders on compound microarrays, profiling panel, artefact control for SMM control-protein annotation, biochemical, small-molecule microarray, 635/667 nm fluorescence (AID 1140); conditions: WGA-A647 binding, 635 nm fluorescence, higher = more signal;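 note: score merges 667 nm feature emission with signal to noise over triplicate slides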
[20] = molecular target: Luciferin 4-monooxygenase (Photinus pyralis) (UniProt P08659); experiment: firefly luciferase enzyme inhibitors, primary screen, biochemical, luminescence, purified enzyme, 2006 set (AID 1141); conditions: SteadyGlo luminescence, 30 min, higher = more signal, called active from +8 up or from −8 down;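 note: cell-free assay with purified firefly luciferase at 100 ng per well in PBS; test concentration not given here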
Luciferin 4-monooxygenase (Photinus pyralis), sequence (P08659 whole entry, looked up): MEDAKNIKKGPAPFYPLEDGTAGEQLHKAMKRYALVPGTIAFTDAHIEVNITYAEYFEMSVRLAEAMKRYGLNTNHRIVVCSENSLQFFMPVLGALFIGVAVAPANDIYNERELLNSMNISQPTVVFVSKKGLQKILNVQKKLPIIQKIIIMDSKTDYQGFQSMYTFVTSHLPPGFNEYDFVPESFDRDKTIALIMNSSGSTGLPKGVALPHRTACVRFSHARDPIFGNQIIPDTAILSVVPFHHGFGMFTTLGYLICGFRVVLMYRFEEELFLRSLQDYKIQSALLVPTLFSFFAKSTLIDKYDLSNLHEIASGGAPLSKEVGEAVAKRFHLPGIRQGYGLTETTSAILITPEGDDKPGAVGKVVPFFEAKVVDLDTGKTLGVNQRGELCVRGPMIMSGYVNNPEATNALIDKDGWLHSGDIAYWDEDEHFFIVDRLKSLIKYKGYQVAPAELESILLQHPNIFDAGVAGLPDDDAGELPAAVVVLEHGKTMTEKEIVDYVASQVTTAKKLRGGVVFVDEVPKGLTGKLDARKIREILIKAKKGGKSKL

SMILES	composite z-score [1]	composite Z-score [2]	composite z-score [3]	composite z-score [4]	composite z-score [5]	composite z-score [6]	composite z-score [7]	composite z-score [8]	composite z-score [9]	composite z-score [10]	composite z-score [11]	composite z-score [12]	composite z-score [13]	composite z-score [14]	composite z-score [15]	composite z-score [16]	z-score [17]	composite z-score [18]	composite z-score [19]	z-score [20]
CCCCC(CC)C(O)C1C=CC2C(=O)NC(=O)C2N1Nc1ccccn1 (stereo not given)	0.806	0.975 (inactive)	0.0866	-0.0071	0.677	2.53	0.321	1.27	-0.105	0.86	2.27	1.17	0.178	1	0.962	-0.539	0.933	0.21	1.21	-1.55 (inactive)
Cc1ccc(S[C@]2(C(=O)NCC(C)C)CC(=O)N(C3CCCCC3)[C@@H]2c2ccc(CO)cc2I)cc1	0.812	0.209 (inactive)	-0.246	-0.0862	0.637	1.51	0.738	1.28	-0.0402	0.88	0.464	1.17	0.558	0.166	0.0905	-0.284	1.28	0.0839	0.752	1.22 (inactive)
COC(=O)[C@]1(Cc2ccccc2CN=[N+]=[N-])N=C(c2ccc(OCCCO)cc2)O[C@@H]1c1ccccc1	-0.312	0.667 (inactive)	-0.122	-0.0194	0.563	0.243	-0.779	-0.776	-0.928	0.694	0.652	-1.81	-0.435	0.0713	-0.562	-0.782	-0.0525	-0.429	0.441	-1.02 (inactive)
CC1=C2[C@@H](CCc3ccccc3)OB(O)C[C@@H]2[C@@H]2C(=O)C=CC(=O)[C@@H]2C1	0.393	1.64 (inactive)	-0.0677	0.0777	0.298	-0.0088	0.0435	1.01	0.483	0.793	0.892	0.339	-0.512	0.565	1.12	1	-1.2	0.845	0.469	-3.34 (inactive)
O=C1NC(=O)C2C1C=CC(C(O)c1ccc(-c3ccccc3)s1)N2Nc1ccccn1 (stereo not given)	0.781	-1.39 (inactive)	-0.115	0.11	0.91	0.978	1.22	0.105	0.398	0.83	0.322	0.642	0.0118	0.347	0.689	0.0993	0.291	0.0042	0.807	-0.86 (inactive)
COc1ccc(C#Cc2ccc3c(c2)[C@]2(C(=O)N3)[C@H](c3ccc(OCCO)cc3)N3[C@H](c4ccccc4)[C@H](c4ccccc4)OC(=O)[C@H]3[C@@H]2C(=O)N2CCN(c3ncccn3)CC2)cc1	0.716	-0.912 (inactive)	-0.156	-0.157	0.39	0.873	0.324	0.514	-0.233	1.04	0.197	0.816	0.0451	0.771	1.01	0.0495	-1.38	0.305	0.776	0.713 (inactive)
COC(=O)[C@@]1(Cc2ccc(F)cc2)[C@@H]2[C@@H](CC(=O)[C@H]2CC(=O)C(=O)N2CCCC2)CN1C(=O)c1ccccc1	1.08	0.304 (inactive)	0.506	0.239	0.603	3.17	0.552	1.3	-0.232	1.16	0.266	1.24	1.51	0.931	0.95	0.455	0.694	-1.01	0.772	2.19 (inactive)
NC(=O)[C@@H]1[C@H]2C(=O)O[C@H](c3ccccc3)[C@H](c3ccccc3)N2[C@H](c2ccccc2OCCO)[C@@]12C(=O)Nc1ccc(C#CCCO)cc12	0.59	-0.309 (inactive)	-0.218	-0.147	0.71	0.663	0.148	0.13	-0.68	1.18	0.553	-0.464	0.155	0.947	-0.0704	-0.455	0.669	-0.128	0.335	1 (inactive)
COC(=O)C(CC#Cc1ccc2c(c1)[C@]1(C(=O)N2)[C@H](c2ccc(O)cc2)N2[C@H](c3ccccc3)[C@H](c3ccccc3)OC(=O)[C@H]2[C@@H]1C(N)=O)C(=O)OC	-0.999	-0.421 (inactive)	-0.256	-0.118	-0.669	-0.43	-0.404	-1.43	-2.25	-1.3	-2.69	-1.91	-0.627	-1.96	-2.01	-1.44	1.42	-2.6	-2.35	-0.899 (inactive)
COCCOC(=O)N1C(=O)[C@@]2(c3cc(C#CC4(O)CCCCCC4)ccc31)[C@H](C(=O)N1CCN(c3ncccn3)CC1)[C@H]1C(=O)O[C@H](c3ccccc3)[C@H](c3ccccc3)N1[C@@H]2c1ccc(O)cc1	0.886	0.528 (inactive)	-0.0006	-0.0795	0.35	1.12	0.73	1.22	-0.35	1.11	1.47	1.19	0.206	0.676	0.91	0.35	-0.328	0.354	1.04	-1.46 (inactive)
CC1(C)[C@@H]2CC(C(O)C3C=CC4C(=O)N(c5ccccc5)C(=O)C4N3Nc3ccccc3F)=C[C@@H]1C2 (stereo not given in full)	0.844	0.0252 (inactive)	0.272	-0.229	0.571	2.66	0.405	1.29	0.0364	1.09	1.41	1.2	0.218	0.938	0.876	1.26	-0.136	0.655	0.392	0.905 (inactive)
